According to PubChem BioAssay:

molecular target: Alpha-bungarotoxin (Bungarus multicinctus) (UniProt P60615); test: alpha-bungarotoxin binders on microarray, profiling panel, artefact control for SMM control protein annotation, biochemical, small-molecule microarray, Alexa647 label, 635/667 nm fluorescence (AID 1117); conditions: alpha-BTX-A647 binding fluorescence, higher = more signal
Sequence (P60615 whole entry, looked up): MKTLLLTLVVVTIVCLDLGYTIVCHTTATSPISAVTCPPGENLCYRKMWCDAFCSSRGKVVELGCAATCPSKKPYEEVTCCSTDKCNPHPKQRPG

Compound | composite z-score
COC(=O)c1c(CC[C@@H](CO)NC(=O)N[C@@H](Cc2ccccc2)Cn2cc(C3(O)CCCCC3)nn2)oc(C(C)=O)c1C(=O)OC | 0.519
Cc1ccc(S[C@]2(C(=O)NCc3ccccc3)CC(=O)N(Cc3ccccc3Cl)[C@@H]2c2ccc(CO)cc2I)cc1 | 1.7
COCCOC(=O)N1C(=O)[C@@]2(c3cc(C#Cc4ccc(OC)cc4)ccc31)[C@H](C(=O)N1CCN(c3ncccn3)CC1)[C@H]1C(=O)O[C@H](c3ccccc3)[C@H](c3ccccc3)N1[C@@H]2c1ccc(O)cc1 | 0.107
CC(C)(C)OC(=O)CC[C@@]1(C(=O)NCCN2CCOCC2)N=C(c2ccc(OCCCO)cc2)O[C@@H]1c1ccccc1 | 2.08
COCCOC(=O)N1C(=O)[C@@]2(c3cc(C#CC4(O)CCCCCC4)ccc31)[C@H](C(=O)N1CCCCCCC1)[C@H]1C(=O)O[C@H](c3ccccc3)[C@H](c3ccccc3)N1[C@@H]2c1ccccc1OCCO | 1.49
CC(C)c1ccc(NN2C(C(O)c3c(F)cccc3Cl)C=CC3C(=O)N(c4ccccc4)C(=O)C32)cc1 (configuration not stated) | 1.81
O=C1OCC=C[C@H]2OC34C=CCN(c5ccc6ccccc6c5)C(=O)[C@H]3N(CCCO)C(=O)[C@@H]4[C@@H]12 (some centres not stated) | -0.871
CCCCC(CC)C(O)C1C=CC2C(=O)N(c3ccccc3)C(=O)C2N1Nc1ccccc1 (configuration not stated) | 1.1
O=C1C=CC(=O)[C@@H]2CC(COc3ccccc3)=C3[C@@H](CCc4ccccc4)OB(O)C[C@@H]3[C@H]12 | 0.361
NC(=O)NCC#Cc1ccc2c(c1)[C@]1(C(=O)N2)[C@H](C(=O)NC[C@H](O)c2ccccc2)[C@H]2C(=O)O[C@H](c3ccccc3)[C@H](c3ccccc3)N2[C@@H]1c1ccc(O)cc1 | 2.19
COC(=O)[C@@]1(Cc2ccccc2)[C@H]2c3cc(C(=O)N(C)C)n(Cc4c(-c5ccccc5)noc4C)c3C[C@H]2CN1C(=O)c1ccccc1 | 1.56
[N-]=[N+]=Nc1ccccc1[C@H]1OC(c2ccc(OCCCO)cc2)=N[C@@]1(CCS(=O)(=O)c1ccccc1)C(=O)O | 0.582
COCCCNC(=O)[C@@]1(C)c2ccccc2C(=O)N(Cc2cc(C(F)(F)F)cc(C(F)(F)F)c2)[C@H]1c1ccc(CO)cc1 | 1.41
CC(C)(C)N1CC=CC23O[C@@H]4C=CCOC(=O)[C@@H]4[C@H]2C(=O)N(CCCCCO)[C@@H]3C1=O (some centres not stated) | -1.45
CC(C)N1C(=O)c2ccccc2[C@@H](C(=O)NCCCN(C)C)[C@@H]1c1ccc(CO)cc1 | 0.684
COc1ccc(C(=O)Nc2cccc(CN3C(=O)[C@]4(O[C@H](CC(=O)N5CCC[C@H]5CO)[C@@H]([Si](C)(C)c5ccc(OC)cc5)[C@@H]4C)c4ccccc43)c2)cc1 | 0.954
O=C(CS)NCCCCCCNC(=O)[C@@H]1C[C@@H]2C(=O)N3CCC[C@H]3C(=O)N2[C@@H]1c1ccc(O)cc1 | 0.139
C=C[C@@H](COC(C)=O)N(Cc1ccccc1[N+](=O)[O-])S(=O)(=O)c1ccc(Br)cc1 | 0.864
COc1cc2c(cc1O)C(C)N(Cc1cccc(OC(F)(F)F)c1)CC2 (configuration not stated) | 0.514
CC(C)N1C(=O)C[C@@](C(=O)NCc2ccccc2)(c2ccc([N+](=O)[O-])cc2)[C@H]1c1ccc(CO)cc1 | -0.148
CCCN1C(=O)[C@]2(COC(c3ccc(OCCCO)cc3)=N2)Cc2ccccc21 | 1.03
COC(=O)C(CC#Cc1ccc2c(c1)[C@]1(C(=O)N2)[C@H](c2ccc(OCCO)cc2)N2[C@H](c3ccccc3)[C@H](c3ccccc3)OC(=O)[C@H]2[C@@H]1C(=O)NC[C@H](O)c1ccccc1)C(=O)OC | 2.1
O=C1C2C=CC(C(O)c3ccc(B(O)O)cc3)N(Nc3ccccc3)C2C(=O)N1c1ccccc1 (configuration not stated) | 0.402
O=C1O[C@H](c2ccccc2)[C@H](c2ccccc2)N2[C@H]1[C@@H](C(=O)NC[C@H](O)c1ccccc1)[C@]1(C(=O)Nc3ccc(C#CCCO)cc31)[C@H]2c1ccc(O)cc1 | -1.61
O=C1O[C@@H](c2ccccc2)[C@@H](c2ccccc2)N2[C@@H](c3ccc(O)cc3)[C@]3(C(=O)Nc4ccc(C#CC5=CCCCC5)cc43)[C@@H](C(=O)O)[C@H]12 | 1.17
CCOC(=O)C1=CCC(c2ccc(C#N)cc2)N(S(=O)(=O)c2ccc(C)cc2)C1 (configuration not stated) | 2.25
CCN(CC)c1ccc(N2CC=CC34O[C@@H]5C=CCCOC(=O)C5[C@H]3C(=O)N(CCCCCO)[C@@H]4C2=O)cc1 (some centres not stated) | -0.66
